# PubChem BioAssay AID1992 (Sanford-Burnham Center for Chemical Genomics, 2009)
# Among all 50,000 compounds or so, about 350 (0.7%) were called active. No stated cut-off is given here; in the data, active means inhibition above about 60%; inactive means the rest. Only a selection was taken, and actives are over-represented in it overall.
# Target: Dual specificity protein phosphatase 3 (Homo sapiens) (UniProt P51452)
# Test: VHR1 phosphatase inhibitors, primary screen, biochemical, colorimetric, HTS (AID 1992)
# Details: recombinant VHR phosphatase, colorimetric substrate read-out; at 20 µM; hits give high values
# Sequence of Dual specificity protein phosphatase 3 (Homo sapiens) (P51452 whole entry, looked up): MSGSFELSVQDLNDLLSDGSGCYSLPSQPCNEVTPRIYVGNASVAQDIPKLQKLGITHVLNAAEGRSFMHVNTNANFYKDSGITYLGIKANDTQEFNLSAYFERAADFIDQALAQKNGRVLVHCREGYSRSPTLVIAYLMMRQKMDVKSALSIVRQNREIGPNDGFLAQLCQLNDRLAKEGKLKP
row,Compound,inhibition
1,COc1ccc(N2C(=O)NC(=O)/C(=C/c3cccn3-c3ccc([N+](=O)[O-])cc3)C2=O)cc1,-13.8% (inactive)
2,CCOC(=O)C1=C(O)CSC1=Nc1cccc(Cl)c1,-1.6% (inactive)
3,O=C1N=c2ccc(I)cc2=C1c1[nH]c(=S)[nH]c1O,-37.4% (inactive)
4,COc1ccc(C2C(C(=O)/C=C/c3ccccc3)=C(O)C(=O)N2CCCCCC(=O)O)c(OC)c1 (centres undefined),29.2% (inactive)
5,COC(=O)C(=C/C=C/N(C)C)C(=O)OC,-1.7% (inactive)
6,Cc1cccc(OCCOc2cccc(/C=N/n3cnnc3)c2)c1,112% (active)
7,CCOC(=O)c1ccc(NC(=O)c2cc(OCC)cc(OCC)c2)cc1,-14.7% (inactive)
8,CCN(CC)c1ccc(NC(=O)c2oc3ccccc3c2C)cc1,7.4% (inactive)
9,C#CCn1cc(/C=C(/C#N)C(=O)Nc2ccc(Cl)cc2)c2ccccc21,-3.6% (inactive)
10,Cc1c(N(C(=O)c2cccc(Cl)c2)C(C)C)c(=O)n(-c2ccccc2)n1C,-7.9% (inactive)
11,Cc1ccc2c(c1)C(c1ccccc1[N+](=O)[O-])CC(=O)N2 (centres undefined),-4.5% (inactive)
12,COc1ccc(C2CC(c3ccccc3)=NN2c2ccccc2OC)cc1 (centres undefined),8.3% (inactive)
13,COc1ccc(OC(C)C(=O)NCCc2nc3ccccc3[nH]2)cc1 (centres undefined),-9.3% (inactive)
14,COc1ccc(C(=O)N2CCN(Cc3cccc(OC)c3OC)CC2)cc1OC,-15.2% (inactive)
15,COc1ccc(/C=C2/SC(=S)N(Cc3ccccc3)C2=O)cc1OC,-6.8% (inactive)
16,CC(=Nc1cc(Cl)ccc1O)c1c(-c2ccccc2)[nH]n(-c2nc3ccccc3s2)c1=O,2.5% (inactive)
17,Cn1/c(=N/N=C/c2cc(Br)ccc2O)sc2ccccc21,114% (active)
18,CC(=O)Oc1ccc(/C=C2\C=C(c3ccc(Br)cc3)OC2=O)c(OC(C)=O)c1,5.9% (inactive)
19,O=c1oc2c(-c3cc(Cl)ccc3Cl)cc(O)cc2s1,14% (inactive)
20,O=C1NC(=O)C(=Cc2cccc(OCc3ccccc3)c2)C(=O)N1,-24.8% (inactive)

row,Compound,inhibition
1,CCCOC(=O)c1ccc(NC(=O)c2ccc(OCc3ccccc3)cc2)cc1,109% (active)
2,O=C(/C=C\Nc1ccccn1)c1ccc2c(c1)OCO2,-7.8% (inactive)
3,COc1cccc(NC(=O)CN(c2cccc([N+](=O)[O-])c2)S(=O)(=O)c2ccccc2)c1,-23.4% (inactive)
4,COC(=O)C1=NNC2(C)C(=O)N(c3ccccc3OC)C(=O)C12 (centres undefined),97% (active)
5,C=CCN1C(=O)/C(=C\c2cccn2-c2cccc([N+](=O)[O-])c2)C(=O)NC1=S,85.9% (active)
6,COc1ccc(C(=O)Nc2ccc3nn(-c4ccc(C)c(Cl)c4)nc3c2)cc1[N+](=O)[O-],-21.1% (inactive)
7,COc1cc(C(=O)Nc2cccc3nsnc23)cc(OC)c1OC,-4.9% (inactive)
8,Cc1cc(C)c2cccc(NC(=S)NC(=O)c3cccc([N+](=O)[O-])c3)c2n1,-0.4% (inactive)
9,CCCOC(=O)c1ccc(N=Cc2ccc([N+](=O)[O-])cc2)cc1,3.4% (inactive)
10,CC1=C(C(=O)Nc2ccc(C)cc2)C(c2ccc([N+](=O)[O-])cc2)NC(=O)N1 (centres undefined),-6.8% (inactive)
11,CSc1nc(SC)c2c3c(sc2n1)COC(C)(C)C3,4.5% (inactive)
12,O=C(Nc1ncc(Br)cc1Br)c1cccc2ccccc12,101% (inactive)
13,Cc1cc(C)cc(OCCCCNC(C)(C)C)c1,-33.4% (inactive)
14,CCOC(=O)c1ccccc1N/C=C(\C#N)C(=O)NCc1ccccc1,-12% (inactive)
15,CCC(=O)N(CCC1(c2ccc(F)cc2)CCOC(C)(C)C1)Cc1ccc(OC)c(OC)c1 (centres undefined),-8.3% (inactive)
16,O=C(CC1Nc2ccccc2NC1=O)Nc1ccccc1NC(=O)CC1Nc2ccccc2NC1=O (centres undefined),97.7% (active)
17,CN(C)CCOC(=O)CCN1C(=O)/C(=C/c2ccc(Cl)cc2Cl)SC1=S,-1.5% (inactive)
18,CC(=O)c1sc(NC(=O)c2cc(Cl)ccc2[N+](=O)[O-])nc1C,4.8% (inactive)
19,COc1ccccc1OCCCCOc1c(C)cccc1C,27.1% (inactive)
20,COc1ccc(NC(=O)c2cccc(Cl)c2Cl)cc1OC,1.3% (inactive)

row,Compound,inhibition
1,COc1ccc(N2C(=O)c3cccc4c(NC(CO)(CO)CO)ccc(c34)C2=O)cc1,-0.7% (inactive)
2,CC12CCC(CC1=O)C(C)(C)N2 (centres undefined),-18.3% (inactive)
3,O=C(O)c1cc(-c2ccc(C=C3C(=O)c4ccccc4C3=O)o2)ccc1O,9.3% (inactive)
4,CCOC(=O)c1c(NC(=O)c2ccccc2OC)sc(C(=O)Nc2ccccc2F)c1C,-11.7% (inactive)
5,Cc1cccc(NC(=O)c2cc(-c3ccc(Br)cc3)nc3ccccc23)n1,-30.2% (inactive)
6,O=C(Nc1cc(C(F)(F)F)cc(C(F)(F)F)c1)c1ccco1,-7.4% (inactive)
7,O=C1NC(=S)N(c2ccc(Cl)cc2)C(=O)/C1=C/c1ccc(-c2ccccc2C(=O)O)o1,95.3% (active)
8,O=C1N/C(=N/N=C/c2ccc3c(c2)OCO3)SC1c1ccccc1 (centres undefined),-3.2% (inactive)
9,CCOC(=O)COc1ccc(/C=N\n2nnnc2N)cc1OC,-44.1% (inactive)
10,COc1ccc(NC(=O)C2=C(C)NC(=O)NC2c2ccc(OC)cc2)cc1 (centres undefined),24.2% (inactive)
11,O=C1C2C(C(=O)N1/N=C/C=C/c1ccccc1)C1C=CC2C12CC2 (centres undefined),-11.9% (inactive)
12,CCOc1ccc(-n2c(O)c(C=C3C=CC=N3)c(=O)[nH]c2=O)cc1,3% (inactive)
13,Cc1ccc(N2C(=O)/C(=C/N3CCOCC3)c3ccccc3C2=O)cc1,13.6% (inactive)
14,Cc1cc(/C=C2/NC(=O)NC2=O)c(C)n1-c1ccc(Cl)cc1,-8.6% (inactive)
15,COc1ccc(N2C(=O)c3cccc4cccc(c34)C2=O)cc1OC,7.9% (inactive)
16,COc1ccc(CN=CC2=C(O)CC(c3ccccc3)CC2=O)cc1 (centres undefined),15.4% (inactive)
17,Cc1cc2c(cc1C)-c1nc3ccccc3c(=O)n1C(C)(C)C2,-9.1% (inactive)
18,Clc1cccc(CN2CCN(C3CCN(Cc4ccccc4)CC3)CC2)c1,-6.2% (inactive)
19,Cc1onc(-c2c(Cl)cccc2Cl)c1C(=O)Nc1sc2c(c1C(N)=O)CCCC2,-46.5% (inactive)
